Several values for one entry are separate records, joined by “and”; a condition that tells them apart may be missing. Equal values may be shown once. Results filed as inconclusive are left out. More than one record can exist for a structure, and the calls need not agree. Activity calls are given as the source filed them. The calls were made as follows, unless noted: active = hit-call score of the fitted dose curve at least 0.9, where 1 is the maximum; inconclusive = response in the unintended direction; inactive = score below 0.9.
How the values were obtained:
[1] = target: Agonist Androgen Response Element (ARE), AR (gene 367) (UniProt P10275); assay: OT_AR_ARELUC_AG_1440: Odyssey Thera (OT) 24-hour CHO-K1 Luciferase Assay for Agonist Androgen Response Element (ARE) (AID 2283379)
Procedure, shortened: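 Agonist mode, 24 h exposure in CHO-K1 ARE-luciferase cells; values reflect luminescence induction over vehicle.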

[2] = target: Estrogen receptor beta (Homo sapiens) (UniProt Q92731); assay: OT_ER_ERbERb_1440: Odyssey Thera (OT) 24-hour HEK293T Protein-Complementation Assay for Estrogen Receptor-beta/-beta Homodimer (AID 2283380);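 also: fluorescence gain from ER beta LBD homodimer complementation read by laser scanning cytometry; scored as signal increase over DMSO baseline for both agonists and antagonists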
Procedure, shortened: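 Fluorescence increase, nuclear for agonists or whole-cell for antagonists, relative to DMSO vehicle, quantified by laser scanning cytometer after fixation and Draq5 staining. Readout from 24 h treatment of HEK293T cells carrying complementation-paired ER beta LBD (aa 310-547).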

[3] = target: Estrogen receptor (Homo sapiens) (UniProt P03372); assay: OT_ERa_GFPERaERE_0480: Odyssey Thera (OT) 8-hour HeLa Transcription Induction Assay for Estrogen Receptor (AID 2283381; active = hit-call score of the fitted dose curve at least 0.9, where 1 is the maximum; inactive = score below 0.9)
Procedure, shortened: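 HeLa cells expressing GFP reporter under estrogen response element, imaged 8 h after dosing. GFP induction quantified by high-content fluorescence microscopy image analysis; gain of signal fitted versus DMSO.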

[4] = target: Estrogen receptor (Homo sapiens) (UniProt P03372); assay: OT_ERa_GFPERaERE_0120: Odyssey Thera (OT) 2-hour HeLa Transcription Induction Assay for Estrogen Receptor (AID 2283382)
Procedure, shortened: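 HeLa cells were dosed for 2 h, then GFP reporter induction was quantified by fluorescence microscopy with high-content image analysis. Gain of signal fitted against DMSO baseline.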

[5] = target: Retinoic acid receptor RXR-alpha (Homo sapiens) (UniProt P19793); assay: OT_NURR1_NURR1RXRa_0480: Odyssey Thera (OT) 8-hour HEK293T Protein Complementation Assay for Nurr1/retinoid X receptor (RXR) (AID 2283385)
Procedure, shortened: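 HEK293T cells expressing Nurr1 and RXRα fused to reporter fragments (protein-fragment complementation); fluorescence measured 8 h after dosing. Gain of signal fitted relative to DMSO.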

[6] = target: Retinoic acid receptor RXR-alpha (Homo sapiens) (UniProt P19793); assay: OT_NURR1_NURR1RXRa_1440: Odyssey Thera (OT) 24-hour HEK293T Protein Complementation Assay for Nurr1/retinoid X receptor (RXR) (AID 2283386)
Procedure, shortened: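 HEK293T protein-fragment complementation of Nurr1 and RXRα fused to reporter fragments; compounds 24 h. Fluorescence gain from reconstituted reporter fitted versus DMSO.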

[7] = target: Peroxisome proliferator-activated receptor gamma (Homo sapiens) (UniProt P37231); assay: OT_PPARg_PPARgSRC1_0480: Odyssey Thera (OT) 8-hour Protein-Complementation Assay for Peroxisome Proliferator-activated Receptor Gamma / SRC-1 Co-activator (AID 2283387)
Procedure, shortened: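 Split-YFP (IFP1/IFP2) PPARg/SRC-1 reporter, HEK293T, 37 °C, 5% CO2; 8 h compound; formaldehyde fix + Draq5; high-content imaging, N/C ratio, ≥350 cells/image, positive direction vs DMSO.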

[8] = target: Peroxisome proliferator-activated receptor gamma (Homo sapiens) (UniProt P37231); assay: OT_PPARg_PPARgSRC1_1440: Odyssey Thera (OT) 24-hour Protein-Complementation Assay for Peroxisome Proliferator-activated Receptor Gamma/ SRC-1 Co-activator (AID 2283388)
Procedure, shortened: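 HEK293T cells transiently transfected with PPARg and SRC-1 fused via (Gly4Ser)2 linker to split Venus YFP fragments (IFP1/IFP2) were dosed 24 h; fixed, Draq5-stained, imaged at 488/635 nm; nuclear/cytoplasmic fluorescence ratio scored versus DMSO baseline, gain-of-signal.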

[9] = CEETOX_H295R_OHPREG: CeeTox H295R High-throughput Steroidogenesis Assay for OH-Pregnenolone (OHPREG) (AID 2283434; active = hit-call score of the fitted dose curve at least 0.9, where 1 is the maximum; inactive = score below 0.9); conditions: actives raise or lower the signal
Procedure, shortened: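 Hormone levels in spent medium were measured by tandem mass spectrometry following liquid-liquid extraction. Cells (H295R) had been forskolin-stimulated (10 uM, 48 h) before a 48 h chemical exposure at 0.1% DMSO, with activity fitted in both directions against DMSO.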

[10] = CEETOX_H295R_OHPROG: CeeTox H295R High-throughput Steroidogenesis Assay for OH-Progesterone (OHPROG) (AID 2283435; active = hit-call score of the fitted dose curve at least 0.9, where 1 is the maximum; inactive = score below 0.9;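 as to AC50: human adrenal H295R cells primed 48 h with 10 µM forskolin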); conditions: actives raise or lower the signal
Procedure, shortened: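 H295R adrenal cells prestimulated 48 h with 10 uM forskolin, then exposed 48 h to chemical (0.1% DMSO final). 17alpha-hydroxyprogesterone in medium quantified by HPLC-MS/MS; bidirectional fit versus DMSO, with MTT viability measured in the same wells.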

[11] = CEETOX_H295R_ANDR: CeeTox H295R High-throughput Steroidogenesis Assay for Androstenedione (ANDR) (AID 2283436; active = hit-call score of the fitted dose curve at least 0.9, where 1 is the maximum; inactive = score below 0.9); conditions: actives raise or lower the signal
Procedure, shortened: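 Read-out is androstenedione secreted into medium, measured by tandem mass spectrometry after liquid-liquid extraction. Cells were H295R, dosed for 48 h per modified OECD 456; activity fitted in both directions relative to DMSO.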

[12] = CEETOX_H295R_ESTRADIOL: CeeTox H295R High-throughput Steroidogenesis Assay for Estradiol (AID 2283440; active = hit-call score of the fitted dose curve at least 0.9, where 1 is the maximum; inactive = score below 0.9;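 also: estradiol secreted into medium quantified by LC-MS/MS after dansyl derivatisation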); conditions: actives raise or lower the signal
Procedure, shortened: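 H295R adrenocortical cells were prestimulated with 10 uM forskolin for 48 h, then exposed to test chemical in 0.1% DMSO for 48 h. Medium estradiol was extracted with MTBE, dansyl-derivatized and quantified by HPLC-MS/MS; bidirectional fit versus DMSO.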

[13] = CEETOX_H295R_ESTRONE: CeeTox H295R High-throughput Steroidogenesis Assay for Estrone (AID 2283441; active = hit-call score of the fitted dose curve at least 0.9, where 1 is the maximum; inactive = score below 0.9;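 also: estrone secreted into medium measured by LC-MS/MS after dansyl derivatization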); conditions: actives raise or lower the signal
Procedure, shortened: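 H295R cells prestimulated 48 h with 10 uM forskolin, then exposed 48 h to chemicals in 0.1% DMSO final; estrone in medium extracted with MTBE, dansyl-derivatized, quantified by HPLC-MS/MS; bidirectional fitting versus DMSO, viability by MTT.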

[14] = target: Bile acid receptor (Homo sapiens) (UniProt Q96RI1); assay: OT_FXR_FXRSRC1_0480: Odyssey Thera (OT) 8-hour HEK293T Protein-Complementation Assay for Farnesoid X receptor/SRC-1 Co-activator (AID 2283383)
Procedure, shortened: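 HEK293T protein-fragment complementation assay: FXR and SRC-1 coactivator are fused to reporter fragments, and their interaction restores a fluorescent reporter. Readout was taken 8 h after dosing, with gain of signal fit relative to DMSO.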

[15] = target: Bile acid receptor (Homo sapiens) (UniProt Q96RI1); assay: OT_FXR_FXRSRC1_1440: Odyssey Thera (OT) 24-hour HEK293T Protein-Complementation Assay for Farnesoid X receptor/SRC-1 Co-activator (AID 2283384)
Procedure, shortened: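 HEK293T cells, 24 h after chemical dosing. FXR–SRC-1 coactivator interaction read as fluorescence from protein-fragment complementation of a split reporter. Gain of signal fitted against DMSO baseline.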

[16] = target: Norway rat Vesicular Monoamine Transporter (VMAT2), neurotransmitter transporter, Slc18a2 (gene 25549) (UniProt Q01827); assay: NVS_TR_rVMAT2: NovaScreen (NVS) Transporter Assay for Norway rat Vesicular Monoamine Transporter (VMAT2), neurotransmitter transporter (AID 2283376);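 also: actives lower the bound radioligand signal below the DMSO level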
Procedure, shortened: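 Tissue: rat forebrain extract. Format: competitive radioligand binding, cell-free. Timepoint: 1 h. Readout: filter radiodetection/scintillation. Screen: 25 uM in duplicate, then concentration series for actives. Baseline: DMSO.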

[17] = target: human Norepinephrine Transporter (NET), SLC6A2 (gene 6530) (UniProt P23975); assay: NVS_TR_hNET: NovaScreen (NVS) Transporter Assay for human Norepinephrine Transporter (NET) (AID 2283377);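 also: cell-free membrane protein extracted from CHO cells expressing human NET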;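 as to AC50: displacement of radioligand from human NET seen as loss of scintillation signal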
Procedure, shortened: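 Scintillation counts of filter-retained radioligand served as the readout, taken 1 h post-dosing in a cell-free CHO-derived system. Test chemicals ran first at 25 uM in duplicate; confirmed hits were retested across concentrations.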

[18] = target: rat Serotonin Transporter (SERT), Slc6a4 (gene 25553) (UniProt P31652); assay: NVS_TR_rSERT: NovaScreen (NVS) Transporter Assay for rat Serotonin Transporter (SERT) (AID 2283375)
Procedure, shortened: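 Rat forebrain membranes were incubated with test chemical for 1 hour; radioligand binding to SERT was measured by filter-based scintillation counting. Primary screen ran in duplicate at 25 uM, with actives followed up in concentration series; DMSO served as negative control.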

[19] = CEETOX_H295R_CORTISOL: CeeTox H295R High-throughput Steroidogenesis Assay for Cortisol (AID 2283438; active = hit-call score of the fitted dose curve at least 0.9, where 1 is the maximum; inactive = score below 0.9;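 also: cortisol secreted into medium quantified by LC-MS/MS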); conditions: actives raise or lower the signal
Procedure, shortened: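 Forskolin-primed H295R cells (10 uM, 48 h) treated 48 h with test chemical in 0.1% DMSO. Cortisol in medium quantified by MTBE extraction and HPLC-MS/MS; bidirectional fit vs DMSO, MTT viability in same wells.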

[20] = CEETOX_H295R_DOC: CeeTox H295R High-throughput Steroidogenesis Assay for DOC (AID 2283439; active = hit-call score of the fitted dose curve at least 0.9, where 1 is the maximum; inactive = score below 0.9); conditions: actives raise or lower the signal
Procedure, shortened: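 H295R cells prestimulated 48 h with 10 uM forskolin, then exposed 48 h to test chemical (0.1% DMSO final). Medium 11-deoxycorticosterone measured by HPLC-MS/MS after MTBE extraction; bidirectional fit vs DMSO, viability checked by MTT in same wells.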

Measured: AC50

Chain of human Norepinephrine Transporter (NET), SLC6A2 (gene 6530) (P23975 whole entry, looked up): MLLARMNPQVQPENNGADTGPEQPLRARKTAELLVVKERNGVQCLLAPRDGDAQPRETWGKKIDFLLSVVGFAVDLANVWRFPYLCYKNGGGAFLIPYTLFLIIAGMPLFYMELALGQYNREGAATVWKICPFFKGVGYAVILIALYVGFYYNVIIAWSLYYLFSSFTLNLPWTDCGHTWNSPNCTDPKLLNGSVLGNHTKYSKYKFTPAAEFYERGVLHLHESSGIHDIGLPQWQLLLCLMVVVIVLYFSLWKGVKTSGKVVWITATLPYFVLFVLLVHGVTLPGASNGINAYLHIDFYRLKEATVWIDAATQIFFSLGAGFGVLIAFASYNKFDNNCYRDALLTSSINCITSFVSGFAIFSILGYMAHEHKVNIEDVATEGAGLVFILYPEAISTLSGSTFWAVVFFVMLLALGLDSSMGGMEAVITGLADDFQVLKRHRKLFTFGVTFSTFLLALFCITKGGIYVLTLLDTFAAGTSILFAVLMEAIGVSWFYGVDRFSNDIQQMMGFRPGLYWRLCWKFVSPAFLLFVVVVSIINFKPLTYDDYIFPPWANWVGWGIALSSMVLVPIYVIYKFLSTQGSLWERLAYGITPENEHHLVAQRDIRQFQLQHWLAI
Chain of Agonist Androgen Response Element (ARE), AR (gene 367) (P10275 whole entry, looked up): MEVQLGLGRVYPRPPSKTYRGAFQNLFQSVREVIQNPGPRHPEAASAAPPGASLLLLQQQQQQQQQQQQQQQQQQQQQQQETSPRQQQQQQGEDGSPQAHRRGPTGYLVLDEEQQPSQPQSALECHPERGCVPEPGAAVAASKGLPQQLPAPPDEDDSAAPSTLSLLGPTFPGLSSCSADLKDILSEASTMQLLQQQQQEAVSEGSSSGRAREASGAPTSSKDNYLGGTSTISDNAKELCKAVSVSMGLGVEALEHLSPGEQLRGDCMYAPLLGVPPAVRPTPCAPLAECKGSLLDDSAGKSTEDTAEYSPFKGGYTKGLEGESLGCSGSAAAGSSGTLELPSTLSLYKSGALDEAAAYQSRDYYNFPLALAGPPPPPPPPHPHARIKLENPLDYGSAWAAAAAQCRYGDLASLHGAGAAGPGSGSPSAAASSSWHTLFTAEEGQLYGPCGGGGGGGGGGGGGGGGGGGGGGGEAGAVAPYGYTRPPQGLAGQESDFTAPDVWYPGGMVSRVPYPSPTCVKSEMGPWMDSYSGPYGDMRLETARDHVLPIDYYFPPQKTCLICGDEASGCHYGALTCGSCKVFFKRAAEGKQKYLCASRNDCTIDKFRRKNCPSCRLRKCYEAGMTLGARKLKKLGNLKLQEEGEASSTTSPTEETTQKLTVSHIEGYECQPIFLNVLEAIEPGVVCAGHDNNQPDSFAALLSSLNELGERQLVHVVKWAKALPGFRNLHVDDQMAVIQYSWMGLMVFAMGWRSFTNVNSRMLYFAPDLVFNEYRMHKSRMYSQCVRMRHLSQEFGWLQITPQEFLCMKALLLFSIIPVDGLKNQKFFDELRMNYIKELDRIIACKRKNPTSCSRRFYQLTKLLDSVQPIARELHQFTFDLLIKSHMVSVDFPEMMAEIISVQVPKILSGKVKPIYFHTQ
Chain of rat Serotonin Transporter (SERT), Slc6a4 (gene 25553) (P31652 whole entry, looked up): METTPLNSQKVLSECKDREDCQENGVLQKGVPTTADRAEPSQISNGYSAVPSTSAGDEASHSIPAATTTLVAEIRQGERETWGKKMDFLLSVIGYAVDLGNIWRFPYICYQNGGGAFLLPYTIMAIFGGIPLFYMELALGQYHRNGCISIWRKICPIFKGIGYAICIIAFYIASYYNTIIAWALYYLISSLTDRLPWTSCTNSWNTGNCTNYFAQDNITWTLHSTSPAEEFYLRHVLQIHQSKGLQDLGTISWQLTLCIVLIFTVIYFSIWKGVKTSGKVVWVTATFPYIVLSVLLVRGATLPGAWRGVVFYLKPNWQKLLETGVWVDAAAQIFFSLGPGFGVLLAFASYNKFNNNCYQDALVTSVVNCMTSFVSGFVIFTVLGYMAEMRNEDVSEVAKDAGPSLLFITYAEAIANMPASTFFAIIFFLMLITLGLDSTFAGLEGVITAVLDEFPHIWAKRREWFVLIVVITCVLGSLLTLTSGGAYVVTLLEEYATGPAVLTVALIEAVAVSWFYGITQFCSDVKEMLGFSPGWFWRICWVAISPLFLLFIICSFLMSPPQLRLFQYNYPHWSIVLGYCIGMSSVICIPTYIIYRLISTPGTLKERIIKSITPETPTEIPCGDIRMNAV
Chain of Retinoic acid receptor RXR-alpha (Homo sapiens) (P19793 whole entry, looked up, the tested form may be a part): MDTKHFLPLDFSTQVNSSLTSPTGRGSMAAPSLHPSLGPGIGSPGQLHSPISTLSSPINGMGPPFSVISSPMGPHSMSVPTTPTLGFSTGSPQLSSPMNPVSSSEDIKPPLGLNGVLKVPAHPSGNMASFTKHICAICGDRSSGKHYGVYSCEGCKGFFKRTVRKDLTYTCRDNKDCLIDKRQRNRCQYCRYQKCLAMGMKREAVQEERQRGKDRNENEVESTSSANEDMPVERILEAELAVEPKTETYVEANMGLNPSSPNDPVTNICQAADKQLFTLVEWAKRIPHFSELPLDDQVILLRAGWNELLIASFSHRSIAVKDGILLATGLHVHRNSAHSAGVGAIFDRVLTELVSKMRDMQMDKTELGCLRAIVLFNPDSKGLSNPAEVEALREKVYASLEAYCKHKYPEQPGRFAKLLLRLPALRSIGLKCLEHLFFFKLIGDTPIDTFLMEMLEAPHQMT
Chain of Bile acid receptor (Homo sapiens) (Q96RI1 whole entry, looked up, the tested form may be a part): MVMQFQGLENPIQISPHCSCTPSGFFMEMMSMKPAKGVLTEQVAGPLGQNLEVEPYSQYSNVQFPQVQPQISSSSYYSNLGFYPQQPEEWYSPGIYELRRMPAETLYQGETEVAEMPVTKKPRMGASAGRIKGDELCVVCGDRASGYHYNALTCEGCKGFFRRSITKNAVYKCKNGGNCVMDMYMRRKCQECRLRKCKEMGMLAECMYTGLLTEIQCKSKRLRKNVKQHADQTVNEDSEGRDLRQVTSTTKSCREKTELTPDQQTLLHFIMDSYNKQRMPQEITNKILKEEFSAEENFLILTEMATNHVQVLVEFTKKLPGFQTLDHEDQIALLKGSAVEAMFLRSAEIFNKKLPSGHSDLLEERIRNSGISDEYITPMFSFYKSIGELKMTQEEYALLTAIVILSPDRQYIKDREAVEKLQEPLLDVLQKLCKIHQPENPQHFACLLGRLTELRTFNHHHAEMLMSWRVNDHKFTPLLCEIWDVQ
Chain of Estrogen receptor beta (Homo sapiens) (Q92731 whole entry, looked up, the tested form may be a part): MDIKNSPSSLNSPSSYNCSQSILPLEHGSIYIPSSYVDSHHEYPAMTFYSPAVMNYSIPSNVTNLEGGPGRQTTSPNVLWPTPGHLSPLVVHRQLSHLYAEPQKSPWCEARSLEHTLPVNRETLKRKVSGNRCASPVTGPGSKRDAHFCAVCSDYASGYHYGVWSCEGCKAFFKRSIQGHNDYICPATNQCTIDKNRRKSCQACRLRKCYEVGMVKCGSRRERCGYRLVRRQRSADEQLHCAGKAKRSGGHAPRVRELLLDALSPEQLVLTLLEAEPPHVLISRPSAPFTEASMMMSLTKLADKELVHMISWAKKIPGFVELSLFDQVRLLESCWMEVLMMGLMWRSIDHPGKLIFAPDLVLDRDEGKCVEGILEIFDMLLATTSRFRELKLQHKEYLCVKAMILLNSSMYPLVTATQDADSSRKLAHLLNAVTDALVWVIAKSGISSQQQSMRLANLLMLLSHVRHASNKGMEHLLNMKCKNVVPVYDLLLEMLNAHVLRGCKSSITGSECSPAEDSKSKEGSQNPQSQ
Chain of Peroxisome proliferator-activated receptor gamma (Homo sapiens) (P37231 whole entry, looked up, the tested form may be a part): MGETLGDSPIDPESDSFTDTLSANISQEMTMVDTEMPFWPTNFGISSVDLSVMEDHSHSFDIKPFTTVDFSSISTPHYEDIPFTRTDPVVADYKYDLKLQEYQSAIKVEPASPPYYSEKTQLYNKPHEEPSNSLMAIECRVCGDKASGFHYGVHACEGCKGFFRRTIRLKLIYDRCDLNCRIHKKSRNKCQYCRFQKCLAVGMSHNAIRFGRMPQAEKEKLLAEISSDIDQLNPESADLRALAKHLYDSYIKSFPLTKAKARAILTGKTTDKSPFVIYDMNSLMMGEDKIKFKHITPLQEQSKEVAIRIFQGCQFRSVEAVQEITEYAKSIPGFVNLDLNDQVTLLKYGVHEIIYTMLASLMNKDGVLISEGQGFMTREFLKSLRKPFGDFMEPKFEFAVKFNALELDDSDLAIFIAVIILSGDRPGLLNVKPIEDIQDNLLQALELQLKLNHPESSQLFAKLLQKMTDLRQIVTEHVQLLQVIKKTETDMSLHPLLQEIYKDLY
Chain of Estrogen receptor (Homo sapiens) (P03372 whole entry, looked up): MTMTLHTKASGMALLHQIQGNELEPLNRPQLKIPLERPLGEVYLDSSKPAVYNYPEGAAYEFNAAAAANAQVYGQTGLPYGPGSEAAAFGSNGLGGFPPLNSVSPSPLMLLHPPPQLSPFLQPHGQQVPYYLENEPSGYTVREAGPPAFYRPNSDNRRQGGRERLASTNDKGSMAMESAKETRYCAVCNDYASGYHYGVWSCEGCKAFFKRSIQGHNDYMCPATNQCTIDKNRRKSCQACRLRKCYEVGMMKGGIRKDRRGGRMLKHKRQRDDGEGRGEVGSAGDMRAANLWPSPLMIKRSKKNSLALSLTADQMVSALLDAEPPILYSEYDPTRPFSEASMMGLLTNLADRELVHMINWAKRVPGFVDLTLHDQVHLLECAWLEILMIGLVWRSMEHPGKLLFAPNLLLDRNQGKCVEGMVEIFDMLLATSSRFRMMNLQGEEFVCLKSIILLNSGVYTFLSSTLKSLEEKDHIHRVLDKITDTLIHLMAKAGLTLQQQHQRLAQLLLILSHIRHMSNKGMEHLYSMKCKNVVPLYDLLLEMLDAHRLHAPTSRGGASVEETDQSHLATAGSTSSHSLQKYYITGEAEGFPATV

CNC(=O)ON=C(SC)C(=O)N(C)C
not listed: [14] | [15] | [16] | [17] | [18] | [19] | [20]
inactive: all other assays above

CCCSP(=O)(OCC)Oc1ccc(Br)cc1Cl (centres undefined)
active: [14] 25 µM | [5] 44 µM
inactive: [2] | [15] | [5] | [6] | [7] | [8] | [9] | [10]

CCC(=O)Nc1ccc(Cl)c(Cl)c1
active: [16] 23.3 µM | [17] 4.14 µM | [10] 3.97 µM | [11] 3.89 µM
inactive: [1] | [6] | [7] | [8] | [9]

O=c1ccc(=O)[nH][nH]1
inactive: [1] | [14] | [5] | [6] | [7] | [8]

CC(Oc1cccc(Cl)c1)C(=O)O (centres undefined)
inactive: [17] | [2] | [14] | [15] | [5] | [6] | [7] | [8]

C#CCC1=C(C)C(OC(=O)C2C(C=C(C)C)C2(C)C)CC1=O (centres undefined)
active: [14] 33 µM | [15] 49.8 µM | [5] 66.7 µM | [6] 79.6 µM
inactive: [2] | [5] | [6] | [7] | [8] | [9] | [10]

CCCOCC(=Nc1ccc(Cl)cc1C(F)(F)F)n1ccnc1
inactive: [18] | [16] | [2] | [7] | [8]
active: [15] 11.2 µM | [9] 0.377 µM | [10] 0.147 µM | [19] 0.105 µM | [20] 0.165 µM

COP(=O)(OC)SCn1c(=O)oc2cc(Cl)cnc21
inactive: [1] | [3] | [4] | [5] | [7] | [8]

CCOP(=O)(NC(C)C)Oc1ccc(SC)c(C)c1 (centres undefined)
active: [14] 50 µM | [15] 8.5 µM | [9] 13.9 µM | [11] 50 µM | [20] 17.4 µM
inactive: [1] | [2] | [5] | [6] | [7] | [8] | [19]

CC[C@H](C)[C@H]1O[C@]2(C=C[C@@H]1C)C[C@@H]1C[C@@H](C/C=C(\C)[C@@H](O[C@H]3C[C@H](OC)[C@@H](O[C@H]4C[C@H](OC)[C@@H](NC)[C@H](C)O4)[C@H](C)O3)[C@@H](C)/C=C/C=C3\CO[C@@H]4[C@H](O)C(C)=C[C@@H](C(=O)O1)[C@]34O)O2
active: [16] 4.68 µM | [17] 5.29 µM | [3] 17.9 µM
inactive: [4] | [6] | [7] | [8]

CSC1=N[C@@](C)(c2ccccc2)C(=O)N1Nc1ccccc1
active: [14] 44.8 µM | [15] 50 µM
inactive: [2] | [5] | [6] | [7] | [8]

CC1(C(=O)Nc2ccc(O)c(Cl)c2Cl)CCCCC1
active: [2] 20.6 µM | [9] 7.52 µM | [10] 9.28 µM
inactive: [14] | [15] | [5] | [6] | [7] | [8]

Nc1c(Cl)cc([N+](=O)[O-])cc1Cl
active: [18] 3.3 µM
inactive: [1] | [2] | [3] | [4] | [14] | [5] | [6] | [7] | [8]

CC(C)N(C(=O)SCC(Cl)=C(Cl)Cl)C(C)C
active: [14] 21.9 µM | [15] 80.5 µM | [5] 74.3 µM and 85 µM | [6] 77.9 µM
inactive: [18] | [2] | [6]

CCOP(=S)(OCC)Oc1ccc([N+](=O)[O-])cc1
inactive: [5] | [6] | [7] | [8] | [9]
active: [18] 8.93 µM | [10] 0.39 µM | [19] 1.93 µM | [20] 0.775 µM

Source: PubChem BioAssay (EPA / NIEHS)
